Experimental findings from PubChem BioAssay are described below.

As usually defined, the inhibition is the relative decrease from the control value, in per cent.

Assay [1] can be described thus: antimalarial activity against Dd2 strain (AID 2302;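 active = growth inhibition above 50% at the single 2 µM test dose, taken to imply half-maximal potency below 2 µM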;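 also: 0% = DMSO untreated growth and 100% = chloroquine plus artemisinin killed control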). As to conditions: P. falciparum Dd2 in RBCs, LDH growth readout, 72 h; at 2 µM; stronger effect = higher value.
Assay [2] in a line: HepG2 cytotoxicity, primary screen, cytotoxicity control for P. falciparum antimalarial project, cell-based, ATP luminescence (AID 2303;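 active = inhibition above 50%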;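 also: 0% = DMSO wells and 100% = digitonin-killed cells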). As to conditions: HepG2 viability, 24-48 h, at 10 µM, stronger effect = higher value.
The target of assay [3] is L-lactate dehydrogenase (Plasmodium falciparum (isolate CDC / Honduras)) (UniProt Q27743). Nature of the assay: PfLDH activity inhibition – cell lysate, 3D7 strain, counter-screen for P. falciparum growth inhibition project (AID 2304).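 Also: 0% = vehicle and 100% = reference inhibitor.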 Particulars: P. falciparum 3D7 crude extract, LDH APAD/NBT absorbance; at 2 µM; stronger effect = higher value. (In general: Counterscreens check selectivity or assay interference.)
Sequence of L-lactate dehydrogenase (Plasmodium falciparum (isolate CDC / Honduras)) (Q27743 whole entry, looked up): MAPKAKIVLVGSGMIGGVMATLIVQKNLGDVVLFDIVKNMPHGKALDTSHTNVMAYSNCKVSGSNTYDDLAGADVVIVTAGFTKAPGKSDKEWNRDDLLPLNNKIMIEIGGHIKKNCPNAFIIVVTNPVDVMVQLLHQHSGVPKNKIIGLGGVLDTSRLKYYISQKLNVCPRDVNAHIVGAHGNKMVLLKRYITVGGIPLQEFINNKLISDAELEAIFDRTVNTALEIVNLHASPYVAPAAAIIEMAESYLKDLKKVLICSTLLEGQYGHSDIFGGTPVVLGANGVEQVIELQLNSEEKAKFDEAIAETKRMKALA

Assay [4] in a line: inhibition of 3D7 malaria parasite growth – strain 3D7 (AID 2306).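 Also: 0% = DMSO wells and 100% = chloroquine plus artemisinin control wells.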 As to conditions: P. falciparum 3D7 erythrocytic growth, LDH absorbance, 72 h; at 2 µM; stronger effect = higher value.
Assay [5] has as its target Calcium-dependent protein kinase 1 (Plasmodium falciparum (isolate 3D7)) (UniProt P62344). Nature of the assay: PfCDPK1 kinase inhibitors, biochemical, TCAMS library (AID 1159585; cut-off not given, nearly all actives have IC50 up to about 0.98 µM;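 also: inhibitors leave more ATP so luminescence rises with inhibition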). As to conditions: recombinant PfCDPK1, Kinase-Glo ATP depletion luminescence.
For assay [6], the target named is Plasmodium falciparum protein kinase 6 (PK6, PF3D7_1337100) (UniProt Q8IDW1). The assay is described as follows: PfPK6 kinase inhibitors, biochemical, TCAMS library (AID 1159586). Particulars: recombinant PfPK6, Kinase-Glo ATP depletion luminescence. (In general: In Kinase-Glo more light means more ATP remaining.)
Sequence of Plasmodium falciparum protein kinase 6 (PK6, PF3D7_1337100) (Q8IDW1 1-305): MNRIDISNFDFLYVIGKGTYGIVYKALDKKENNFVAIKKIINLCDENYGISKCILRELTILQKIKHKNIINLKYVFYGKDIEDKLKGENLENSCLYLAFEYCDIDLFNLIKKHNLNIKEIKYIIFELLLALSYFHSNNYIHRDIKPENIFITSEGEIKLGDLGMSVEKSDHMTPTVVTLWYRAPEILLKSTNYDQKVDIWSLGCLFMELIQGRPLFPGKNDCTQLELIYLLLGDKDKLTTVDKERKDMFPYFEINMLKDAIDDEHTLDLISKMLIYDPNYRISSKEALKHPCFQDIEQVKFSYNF
Assay [7] has as its target Protein kinase 7 (PK7), Plasmodium falciparum 3D7 (PF3D7_0213400) (UniProt Q7YTF7). The assay is described as follows: inhibition of Plasmodium PK7 catalytic activity – biochemical, TCAMS antimalarial set, Kinase-Glo luminescence (AID 1159587). As to conditions: recombinant PfPK7, Kinase-Glo ATP depletion luminescence.
In assay [8] the target is Calcium-dependent protein kinase 4 (Plasmodium falciparum (isolate 3D7)) (UniProt Q8IBS5). The assay is described as follows: PfCDPK4 kinase inhibitors, biochemical, TCAMS library (AID 1159588; cut-off not given, nearly all actives have IC50 up to about 0.91 µM). As to conditions: recombinant PfCDPK4, Kinase-Glo ATP depletion luminescence.
Sequence of Calcium-dependent protein kinase 4 (Plasmodium falciparum (isolate 3D7)) (Q8IBS5 whole entry, looked up): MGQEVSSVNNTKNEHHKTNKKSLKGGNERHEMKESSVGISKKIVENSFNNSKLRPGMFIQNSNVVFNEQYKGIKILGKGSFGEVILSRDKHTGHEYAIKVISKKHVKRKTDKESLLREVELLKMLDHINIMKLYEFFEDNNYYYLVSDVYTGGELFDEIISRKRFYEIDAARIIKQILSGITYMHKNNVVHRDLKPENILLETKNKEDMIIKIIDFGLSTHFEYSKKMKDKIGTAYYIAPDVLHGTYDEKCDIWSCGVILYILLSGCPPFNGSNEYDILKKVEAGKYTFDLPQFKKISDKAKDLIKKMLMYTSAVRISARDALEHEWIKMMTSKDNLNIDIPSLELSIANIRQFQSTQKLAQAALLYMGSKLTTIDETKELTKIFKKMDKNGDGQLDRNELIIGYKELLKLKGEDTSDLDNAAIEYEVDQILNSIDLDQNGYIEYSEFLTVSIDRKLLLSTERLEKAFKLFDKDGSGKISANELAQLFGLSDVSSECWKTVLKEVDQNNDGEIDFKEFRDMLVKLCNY

A number with no mark means an inactive call. For some assays here: Entries with a potency or affinity are not part of this list. Active and inactive are the calls of the source. Unless noted, no rule for the calls is given here.

Sequence of Calcium-dependent protein kinase 1 (Plasmodium falciparum (isolate 3D7)) (P62344 whole entry, looked up): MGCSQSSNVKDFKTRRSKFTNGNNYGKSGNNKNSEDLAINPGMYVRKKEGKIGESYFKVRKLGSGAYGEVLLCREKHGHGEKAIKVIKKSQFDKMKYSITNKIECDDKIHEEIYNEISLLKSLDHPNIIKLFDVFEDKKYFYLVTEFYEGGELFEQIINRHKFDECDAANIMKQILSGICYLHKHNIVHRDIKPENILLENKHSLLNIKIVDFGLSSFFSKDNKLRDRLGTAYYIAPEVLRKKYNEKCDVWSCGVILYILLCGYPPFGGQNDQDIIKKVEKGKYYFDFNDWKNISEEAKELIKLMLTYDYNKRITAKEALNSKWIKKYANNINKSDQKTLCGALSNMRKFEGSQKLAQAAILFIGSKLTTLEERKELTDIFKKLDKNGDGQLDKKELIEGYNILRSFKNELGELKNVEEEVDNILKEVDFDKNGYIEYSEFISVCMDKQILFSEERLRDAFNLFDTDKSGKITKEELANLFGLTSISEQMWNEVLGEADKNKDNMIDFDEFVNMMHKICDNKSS
Sequence of Protein kinase 7 (PK7), Plasmodium falciparum 3D7 (PF3D7_0213400) (Q7YTF7 1-343): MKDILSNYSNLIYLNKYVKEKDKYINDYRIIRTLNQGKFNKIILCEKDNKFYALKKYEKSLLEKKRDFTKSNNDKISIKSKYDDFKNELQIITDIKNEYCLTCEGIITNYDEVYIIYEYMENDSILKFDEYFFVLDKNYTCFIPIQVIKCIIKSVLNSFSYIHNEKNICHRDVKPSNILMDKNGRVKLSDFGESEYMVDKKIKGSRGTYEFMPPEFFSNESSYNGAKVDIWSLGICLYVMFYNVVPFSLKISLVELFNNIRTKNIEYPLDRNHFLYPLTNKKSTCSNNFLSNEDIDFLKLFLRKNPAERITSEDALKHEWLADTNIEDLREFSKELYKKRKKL

On to `CCC(C)C(COC(=O)c1cc(OC)c(OC)c(OC)c1)N(C)CCN(C)C(COC(=O)c1cc(OC)c(OC)c(OC)c1)C(C)CC` (configuration not stated), for which the growth inhibition in assay [1] is 45%; in assay [4] it was 84% (active). The figures for the inhibition in assay [2] and in assay [3] were 20% and 3%, respectively. In addition, the result in assay [5], in assay [6], in assay [7] and in assay [8] was inactive.

With `Cc1cc(NN=Cc2ccccc2)c2cc(F)ccc2n1`, the growth inhibition in assay [1] is 94% (active); in assay [4], 101% (active). Also, the results for the inhibition in assay [2] and in assay [3] were 11% and -1%, respectively. For the same compound, the outcome in assay [5], in assay [6], in assay [7] and in assay [8] was inactive.

In the case of `COc1ccc(NC(=O)Nc2ccc(Nc3nc(C)cc(N(C)C)n3)cc2)cc1`, the growth inhibition in assay [1] is 99% (active); in assay [4], 102% (active). For the same compound, the inhibition in assay [2] was 11%; in assay [3] it was -3%. Moreover, the outcome in assay [5], in assay [6], in assay [7] and in assay [8] was inactive.

Take `CN1CCCN(Cc2cccc(-c3ccc(CNC(=O)c4cccc(Cl)c4)c(F)c3)c2)CC1`: the figures for the growth inhibition in assay [1] and in assay [4] were 38% and 96% (active), respectively. The inhibition was 56% (active) in assay [2] and -2% in assay [3]. The result in assay [5], in assay [6], in assay [7] and in assay [8] was inactive.

On to `COc1ccc2ncc(C)c(CCN3CCC(NCc4ccc5c(n4)NC(=O)CS5)CC3)c2c1`, for which the growth inhibition in assay [1] is 53% (active); in assay [4] it was 100% (active). The figures for the inhibition in assay [2] and in assay [3] were 14% and -4%, respectively. The outcome in assay [5], in assay [6], in assay [7] and in assay [8] was inactive.

`CCNc1cc(C(=O)N[C@@H](Cc2ccccc2)[C@H](O)CNCc2cccc(OC)c2C)cc(N2CCCCS2(=O)=O)c1`: the growth inhibition in assay [1] is 98% (active); in assay [4] it was 97% (active). For the same compound, the inhibition is 8% in assay [2] and -1% in assay [3]. The outcome in assay [5], in assay [6], in assay [7] and in assay [8] was inactive.

On to `CC(C)(C)OC(=O)NCc1ccc(Nc2nnc(-c3ccc(OCC(=O)NC[C@@H]4CC[C@H]5C[C@@H]4C5(C)C)c([N+](=O)[O-])c3)o2)cc1`, for which the growth inhibition was 52% (active) in assay [1] and 94% (active) in assay [4]. The inhibition in assay [2] is 29%; in assay [3], -3%. The outcome in assay [5], in assay [6], in assay [7] and in assay [8] was inactive.

With `CN1CCN(CC(O)CNC(=O)Nc2ccc(Br)cc2)CC1` (configuration not stated), the growth inhibition in assay [1] and in assay [4] was 100% (active) each time. The inhibition in assay [2] is 5%; in assay [3], -2%. For the same compound, the result in assay [5], in assay [6], in assay [7] and in assay [8] was inactive.

Regarding `Nc1nc(N)c2cc3ccc(OCc4ccccc4)cc3nc2n1`, the growth inhibition in assay [1] is 75% (active); in assay [4], 100% (active). For the same compound, the figures for the inhibition in assay [2] and in assay [3] were 78% (active) and 0%, respectively. Besides, the result in assay [5], in assay [6], in assay [7] and in assay [8] was inactive.

Consider `O=C(NCCCCN1CCC(c2c[nH]c3ccccc23)CC1)c1sc(-c2ccc(C(F)(F)F)cc2)nc1CO`, for which the growth inhibition is 3% in assay [1] and 94% (active) in assay [4]. The results for the inhibition in assay [2] and in assay [3] were 34% and 0%, respectively. Also, the outcome in assay [5], in assay [6], in assay [7] and in assay [8] was inactive.

With `CCC(NC[C@@H](O)[C@H](Cc1ccccc1)NC(=O)c1cc(C2CCCC2)cc(N2CCCC2=O)c1)c1cccc(Cl)c1` (some centres not stated), the values for the growth inhibition in assay [1] and in assay [4] were 97% (active) and 100% (active), respectively. The inhibition in assay [2] was 7%; in assay [3] it was -8%. In addition, the result in assay [5], in assay [6], in assay [7] and in assay [8] was inactive.

Consider `COc1ccc(-c2ccc(NC(=O)c3cccc(C#N)c3)cc2)cc1CN1CCN(C)CC1`, for which the values for the growth inhibition in assay [1] and in assay [4] were 59% (active) and 100% (active), respectively. The figures for the inhibition in assay [2] and in assay [3] were 26% and 8%, respectively. The result in assay [5], in assay [6], in assay [7] and in assay [8] was inactive.

In the case of `COC(=O)[C@@H](NC(=O)[C@@H](Nc1ccc(C#N)c2ccccc12)C(C)(C)C)c1ccc(O)cc1`, the growth inhibition in assay [1] is 74% (active); in assay [4], 101% (active). The inhibition in assay [2] is -4%; in assay [3] it was 1%. In addition, the outcome in assay [5], in assay [6], in assay [7] and in assay [8] was inactive.

`Cc1ccc(NC(=O)Nc2ccc(Cl)cc2)cc1-c1cccc(C(=O)Nc2ccc(F)cc2)c1`: the growth inhibition in assay [1] was 52% (active); in assay [4], 96% (active). The inhibition was 8% in assay [2] and 5% in assay [3]. For the same compound, the outcome in assay [5], in assay [6], in assay [7] and in assay [8] was inactive.

In the case of `COc1ccc(CN2CCCN(Cc3ccc(C(=O)Nc4ccc(Cl)cc4)cc3)CC2)cc1`, the growth inhibition in assay [1] was 3%; in assay [4], 91% (active). Further, the results for the inhibition in assay [2] and in assay [3] were 46% and 0%, respectively. Further, the result in assay [5], in assay [6], in assay [7] and in assay [8] was inactive.

Regarding `CN(Cc1cc(C(F)(F)F)cc(C(F)(F)F)c1)C(=O)C(Cc1ccc(F)cc1)C1CCCNC1` (configuration not stated), the growth inhibition in assay [1] is 89% (active); in assay [4] it was 96% (active). Also, the inhibition in assay [2] is 10%; in assay [3], 4%. Also, the outcome in assay [5], in assay [6], in assay [7] and in assay [8] was inactive.

Consider `Cc1cc(N)nc2ccc(-c3ccc(CN)cc3)cc12`, for which the growth inhibition in assay [1] is 93% (active); in assay [4], 100% (active). Also, the inhibition was 4% in assay [2] and -3% in assay [3]. For the same compound, the outcome in assay [5], in assay [6], in assay [7] and in assay [8] was inactive.

For `Cc1c(Cc2ccccc2Br)cnc2nc(N)nc(N)c12`, the values for the growth inhibition in assay [1] and in assay [4] were 97% (active) and 88% (active), respectively. Moreover, the inhibition in assay [2] was 67% (active); in assay [3], 0%. In addition, the outcome in assay [5], in assay [6], in assay [7] and in assay [8] was inactive.

For `CCCc1cc(=O)[nH]c(-n2nc(C)cc2NC(=O)CC(c2ccccc2)c2ccccc2)n1`, the growth inhibition in assay [1] is 88% (active); in assay [4], 97% (active). For the same compound, the inhibition in assay [2] is 39%; in assay [3], 4%. Besides, the result in assay [5], in assay [6], in assay [7] and in assay [8] was inactive.
